High-throughput results from PubChem BioAssay.
The sample as a whole holds a higher share of hits than the screen did.
KDM5B inhibitor – KDM5B demethylase inhibition | 2.6% of 220,000 active | KDM5B demethylase, FDH-coupled NADH fluorescence (FDH is formaldehyde dehydrogenase) | Potency, µM (highest dose often 57.7 µM), most hits filed as inhibitors | Q9UGL1 | AID 1347165; active = well fitted inhibition curve with a large enough effect; note: 0% is about no effect; nearly all actives have a fitted effect of over 70% in size
Target sequence (Q9UGL1 whole entry, looked up): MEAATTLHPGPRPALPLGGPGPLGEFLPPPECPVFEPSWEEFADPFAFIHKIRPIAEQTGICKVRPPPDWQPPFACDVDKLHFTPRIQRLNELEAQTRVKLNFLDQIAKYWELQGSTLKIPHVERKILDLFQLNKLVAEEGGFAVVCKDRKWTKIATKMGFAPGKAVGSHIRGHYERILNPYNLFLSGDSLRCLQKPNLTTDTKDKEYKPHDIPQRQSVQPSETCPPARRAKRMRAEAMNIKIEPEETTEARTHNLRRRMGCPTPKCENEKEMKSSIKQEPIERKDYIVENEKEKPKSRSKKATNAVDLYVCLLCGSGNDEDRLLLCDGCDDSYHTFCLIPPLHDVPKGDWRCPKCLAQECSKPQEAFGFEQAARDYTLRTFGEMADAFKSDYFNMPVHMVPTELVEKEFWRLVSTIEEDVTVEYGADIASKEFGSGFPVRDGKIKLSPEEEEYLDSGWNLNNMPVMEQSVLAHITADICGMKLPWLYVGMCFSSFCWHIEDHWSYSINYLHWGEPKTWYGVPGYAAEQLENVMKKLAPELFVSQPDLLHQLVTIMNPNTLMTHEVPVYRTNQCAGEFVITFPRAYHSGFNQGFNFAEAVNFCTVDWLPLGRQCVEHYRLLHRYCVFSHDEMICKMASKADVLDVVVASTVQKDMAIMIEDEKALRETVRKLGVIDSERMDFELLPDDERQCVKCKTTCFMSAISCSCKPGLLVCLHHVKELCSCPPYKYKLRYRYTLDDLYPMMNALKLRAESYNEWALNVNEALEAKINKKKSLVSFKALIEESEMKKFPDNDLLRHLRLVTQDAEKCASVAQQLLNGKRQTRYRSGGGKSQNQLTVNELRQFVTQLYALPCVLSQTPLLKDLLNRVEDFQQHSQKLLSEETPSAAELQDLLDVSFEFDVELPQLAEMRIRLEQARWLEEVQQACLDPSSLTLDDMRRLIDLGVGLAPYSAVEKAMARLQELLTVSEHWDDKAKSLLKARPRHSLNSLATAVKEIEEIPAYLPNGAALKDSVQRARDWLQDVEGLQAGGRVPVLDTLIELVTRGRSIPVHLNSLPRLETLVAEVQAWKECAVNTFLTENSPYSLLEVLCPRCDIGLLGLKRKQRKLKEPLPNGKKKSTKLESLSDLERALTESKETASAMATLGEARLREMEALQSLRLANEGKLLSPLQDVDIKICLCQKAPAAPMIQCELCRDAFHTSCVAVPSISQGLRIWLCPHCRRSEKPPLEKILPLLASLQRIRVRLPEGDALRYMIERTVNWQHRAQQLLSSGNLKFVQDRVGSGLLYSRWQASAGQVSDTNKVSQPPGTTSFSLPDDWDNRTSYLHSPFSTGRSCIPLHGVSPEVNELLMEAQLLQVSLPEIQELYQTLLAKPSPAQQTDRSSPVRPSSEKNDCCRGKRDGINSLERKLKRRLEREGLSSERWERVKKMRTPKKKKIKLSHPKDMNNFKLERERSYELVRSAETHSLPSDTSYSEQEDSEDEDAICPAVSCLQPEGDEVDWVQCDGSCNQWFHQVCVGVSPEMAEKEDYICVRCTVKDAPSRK
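Inhibition is measured as reduced NADH fluorescence generation from FDH coupling to formaldehyde release. Truncated KDM5BΔAP at 200 nM final acts on H3K4me3 peptide (12.5 µM in substrate mix) in pH 7.5 HEPES buffer with Tween-20, 30 min, room temperature.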
* hit, by the source's call; i = inactive. Potency is the fitted concentration of half-maximal effect.

SMILES	KDM5B inhibitor
O=C(C1CCC1)N1[C@H]2CC[C@@H]1c1cnc(-c3ccc(F)cc3)nc1C2	i
O=C(c1ccoc1)N1CCC2(CC1)NCc1ccccc1-n1ccnc12	i
COc1cc2c(cc1Oc1ccccc1)NC(=O)C21CCN(c2ncc(F)cn2)CC1	32µM*
COCCOC1CCN(C(=O)c2nn(C)c3ccccc23)CC1	i
Cc1ccc(NC(=O)N2C[C@@H]3C[C@H](C2)c2c(-c4cccs4)ccc(=O)n2C3)cc1	i
O=c1ccc(-c2ccc(Cl)cc2)c2n1C[C@H]1C[C@@H]2CN(S(=O)(=O)c2cccs2)C1	i
CN1C(=O)CO[C@H]2CN(C3CCOCC3)C[C@H]21	i
O=c1c(-c2cccs2)ccc2n1C[C@H]1C[C@@H]2CN(C2CCOCC2)C1	35µM*
CN1CCC(N2C[C@@H]3C[C@H](C2)c2c(NC(=O)c4ccccn4)ccc(=O)n2C3)CC1	i
CC(C)NC(=O)[C@H]1CN2CC[C@H]1C[C@@H]2Cn1cc(CO)nn1	i
CC[C@H]1CN2CC[C@H]1C[C@@H]2CNC(=O)c1cccc(F)c1	i
Nc1nc(N2CC3CCC(C2)N3CC(F)(F)F)c2[nH]cnc2n1	i
Cc1cc(CN2CC3ON=C(C(=O)O)C3C2)cc(C)n1 (centres undefined)	i
CC(C)(C)c1ccc(-c2cn(C[C@H]3CC4CCN3C[C@@H]4C(=O)NC3CCCCC3)nn2)cc1 (some centres undefined)	i
c1ccc(C2=NOC3(CCCN(Cc4cccnc4)C3)C2)nc1 (centres undefined)	i
CC(C)c1ccc(NC(=O)OC[C@H]2C[C@@H]3CCN2C[C@@H]3c2cc(C3CCCC3)nc(-c3ccncc3)n2)cc1	i
COc1ccc(C2=NOC3(CCN(Cc4cccnc4)C3)C2)cc1 (centres undefined)	i
Cc1nc(-c2ccc(N(C)C)cc2)cc([C@H]2CN3CC[C@H]2C[C@@H]3CNC(=O)c2ccccc2)n1	25µM*
COc1cc2c(cc1OCc1ccccc1)NC(=O)C21CCN(Cc2cccc(O)c2)CC1	i
Cc1nc(-c2ccccc2Br)cc([C@H]2CN3CC[C@H]2C[C@@H]3CNS(=O)(=O)c2cccs2)n1	i
c1cncc(C2=NOC3(CCN(C4CCCCC4)CC3)C2)c1	i
O=C(C1CCCCC1)N1C[C@@H]2C[C@H](C1)c1ccc(-c3cccc(C(F)(F)F)c3)c(=O)n1C2	32µM*
O=C(Nc1ccccc1)OC[C@H]1C[C@@H]2CCN1C[C@@H]2c1cc(C2CCCC2)nc(-c2ccncc2)n1	i
COc1cc2c(cc1OCC1CC1)NC(=O)C21CCN(c2ccnc(C)n2)CC1	i
COc1cccc([C@H]2CN(C(=O)c3cnc(C)cn3)[C@@H]3C4CCN(CC4)[C@H]23)c1	i
SMILES	KDM5B inhibitor
CN1CCN(C(=O)Cc2c[nH]c3ncc(-c4ccc([S+](C)(=O)[O-])cc4)cc23)CC1	i
Cc1nc(-c2ccco2)cc([C@H]2CN3CC[C@H]2C[C@@H]3CNC(=O)NC2CCCCC2)n1	32µM*
CC(C)NC(=O)NC[C@H]1C[C@@H]2CCN1C[C@@H]2c1cc(C2CCCC2)nn1C	i
O=[S+]1([O-])NC2(CCN(Cc3cccnc3)C2)COc2ccncc21 (centres undefined)	i
CN(C)C(=O)[C@H]1CN2CCC1C[C@@H]2Cn1cc(C2(O)CCCCC2)nn1 (some centres undefined)	i
Cc1nc(-c2ccccc2Br)cc([C@H]2CN3CC[C@H]2C[C@@H]3CNC(=O)c2ccc(N(C)C)cc2)n1	i
O=S(=O)(NC[C@H]1C[C@@H]2CCN1C[C@@H]2CN1CCOCC1)c1ccccc1	i
CC(=O)N1C[C@@H]2C[C@H](C1)c1ccc(NC(=O)c3ccc(F)cc3)c(=O)n1C2	i
N#Cc1cccc(NC(=O)N2C[C@@H]3C[C@H](C2)c2c(-c4ccccc4)ccc(=O)n2C3)c1	i
O=C1CO[C@H]2CN(Cc3ncc[nH]3)C[C@H]2N1Cc1cccnc1	25µM*
CN1CCN(C(=O)Cc2c[nH]c3ncc(-c4ccsc4)cc23)CC1	40µM*
COc1cc2c(cc1OCc1ccccc1)N(C(=O)C1CCC(C)CC1)CC21CCN(C)CC1 (centres undefined)	i
O=C(NCc1ccco1)[C@H]1CN2CCC1C[C@@H]2Cn1cc(CO)nn1 (some centres undefined)	i
COc1cc2c(cc1Oc1ccccc1)NC(=O)C21CCN(C(=O)c2cnccn2)CC1	i
CC(C)(C)c1ccc(NC(=O)OC[C@H]2C[C@@H]3CCN2C[C@@H]3c2cc(C3CCCC3)nc(-c3ccncc3)n2)cc1	i
Cc1ccc(C(=O)NC[C@H]2C[C@@H]3CCN2C[C@@H]3c2cc(-c3ccccc3Br)nc(C)n2)cc1	i
CCC(CC)c1cc([C@H]2CN3CC[C@H]2C[C@@H]3CNC(=O)CCCC(=O)O)nc(-c2ccncc2)n1	i
Cc1nc(-c2ccc(F)cc2)cc([C@H]2CN3CC[C@H]2C[C@@H]3CNS(=O)(=O)Cc2ccccc2)n1	i
CN1CCc2c([nH]c3ccccc23)C12CCNCC2	i
COc1cc2c(cc1CCc1ccccc1)N([S+](=O)([O-])c1ccc3c(c1)CCO3)CC21CCN(C(C)=O)CC1	28µM*
O=C(CCc1ccccc1)N1[C@H]2CC[C@@H]1c1cnc(-c3ccc(F)cc3)nc1C2	i
CN(C/C=C/Cl)C1Cc2ccccc2C1	i
O=C(NC1CCCCC1)[C@H]1CN2CCC1C[C@@H]2Cn1cc(COc2ccccc2)nn1 (some centres undefined)	i
CN(C)CC(=O)Nc1ccc2n(c1=O)C[C@H]1C[C@@H]2CN(C(=O)c2ccc(F)cc2)C1	i
COc1ccc(-c2cc([C@H]3CN4CC[C@H]3C[C@@H]4CNC(=O)c3ccc(C(C)(C)C)cc3)n(C)n2)cc1OC	i
SMILES	KDM5B inhibitor
Cc1ccc(NC(=O)CN2CCN(C(=O)Cc3c[nH]c4ccccc34)CC2)cc1	i
CN1CCN(c2ccc(NC=C(C#N)C#N)cc2)CC1	i
COc1ccc(-c2cc([C@H]3CN4CC[C@H]3C[C@@H]4CN)nc(C)n2)cc1OC	40µM*
COc1ccc(C(=O)N2[C@H]3CC[C@@H]2c2cnc(C)nc2C3)c(OC)c1	i
CCCS(=O)(=O)NC[C@H]1C[C@@H]2CCN1C[C@@H]2c1cc(-c2ccc(OC)c(OC)c2)nc(C)n1	25µM*
Cn1nc(C2CCCC2)cc1[C@H]1CN2CC[C@H]1C[C@@H]2CNC(=O)c1ccc2c(c1)OCO2	i
Cc1nc(-c2cccs2)cc([C@H]2CN3CC[C@H]2C[C@@H]3CNS(=O)(=O)c2ccccc2)n1	i
O=C(c1cnccn1)N1C[C@@H]2C[C@H](C1)c1ccc(-c3cccc(C(F)(F)F)c3)c(=O)n1C2	18µM*
CC(=O)N1CCC2(CC1)CC(c1cccnc1)=NO2	18µM*
COc1ccc(-c2cc([C@H]3CN4CC[C@H]3C[C@@H]4CNC(=O)c3cccs3)nc(C)n2)cc1OC	28µM*
CCC1(N2CCN(C(=O)Cc3ccc(Cl)cc3)CC2)CCN(S(C)(=O)=O)C1 (centres undefined)	i
CC[C@H]1CN2CC[C@H]1C[C@@H]2CNS(=O)(=O)c1ccc(C)cc1	i
COc1cc2c(cc1OCC1CC1)NC(=O)C21CCN(c2nccs2)CC1	i
CC(=O)Nc1ccc(S(=O)(=O)NC[C@H]2C[C@@H]3CCN2C[C@@H]3c2cc(-c3ccco3)nc(C)n2)cc1	32µM*
